{"source": "PubChem BioAssay (NCATS)", "note": "Records with an inconclusive call do not appear. Activity calls are given as the source filed them. The call rests on the fitted dose curve; in most records, active means well fitted inhibition curve with a large enough effect; inconclusive means small, poorly fitted or top-dose-only effect; inactive means flat fitted curve, though single readings scatter. On the % scale 0 is the no-effect control and ±100 the full control effect.", "data": [{"molecular_target": "Calcium and integrin-binding protein 1 (Homo sapiens) (UniProt Q99828)", "sequence (Q99828 whole entry, looked up)": "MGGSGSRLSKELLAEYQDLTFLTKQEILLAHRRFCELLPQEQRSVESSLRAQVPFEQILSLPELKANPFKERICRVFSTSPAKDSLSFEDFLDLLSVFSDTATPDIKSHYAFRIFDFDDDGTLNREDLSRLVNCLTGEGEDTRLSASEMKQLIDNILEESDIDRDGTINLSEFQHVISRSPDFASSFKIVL", "test": "Primary qHTS for Identification of Calcium Integrin Binding Protein 1 (CIB1) Competitor (AID 1508620); further: top concentration of the series differs between compounds", "details": "CIB1-GST / FITC-alphaIIb peptide fluorescence polarization; series mostly up to 114 µM; activity change, negative = inhibition: at the top concentration", "procedure,_shortened": "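Fluorescence polarization competition: GST-tagged CIB1 (1 uM final) preincubated with compound 15 min at room temperature, then FITC-labelled alphaIIb peptide (100 nM final) added. After 15 min at room temperature, polarization read at Ex 480/Em 540.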", "values": [{"compound": "O=C(O)c1ccc(-c2nn3c(=O)cc(N4CCNCC4)nc3s2)cc1", "activity change, negative = inhibition": "-0.465% (inactive)"}, {"compound": "O=C(O)c1ccc2c(c1)C(=O)N([C@H](Cc1c3ccccc3cc3ccccc13)C(=O)O)C2=O", "activity change, negative = inhibition": "-2.03% (inactive)"}, {"compound": "O=C(COC(=O)CNC(=O)c1ccccc1)Nc1ccccc1Cl", "activity change, negative = inhibition": "-1.75% (inactive)"}, {"compound": "CC(C)c1ccccc1-c1nc2c(c(NCc3ccc(-c4cccnc4)cc3)n1)CNC2", "activity change, negative = inhibition": "-1.1% (inactive)"}, {"compound": "Cc1ccc(C2N=C(Nc3nc4ccccc4o3)NC3=C2C(=O)CCC3)cc1", "note": "(stereo unspecified)", "activity change, negative = inhibition": "-2.38% (inactive)"}, {"compound": "FC(F)(F)c1ccccc1-c1nc(NCc2ccc(-c3cccc(Cl)c3)cc2)c2ccccc2n1", "activity change, negative = inhibition": "4.02% (inactive)"}, {"compound": "COC(=O)c1cncc(NC(=O)c2cccs2)c1", "activity change, negative = inhibition": "-3.94% (inactive)"}, {"compound": "O=C1CN(S(=O)(=O)c2ccc3c(c2)OCCO3)CCN1S(=O)(=O)c1c(F)cccc1F", "activity change, negative = inhibition": "-0.843% (inactive)"}, {"compound": "CC(=O)N1CCN(c2ccc(NCc3ccccc3)cc2)CC1", "activity change, negative = inhibition": "-14% (inactive)"}, {"compound": "O=C(Cc1ccccc1)Nc1nnc(-c2ccncc2)s1", "activity change, negative = inhibition": "2.43% (inactive)"}, {"compound": "O=C(Nc1cccc(-c2nn3c(=O)cc(N4CCNCC4)nc3s2)c1)C1CCNCC1", "activity change, negative = inhibition": "-1.07% (inactive)"}, {"compound": "O=C(NC1CCCc2c1cnn2-c1ccc(F)cc1F)c1ccncc1", "note": "(stereo unspecified)", "activity change, negative = inhibition": "3.27% (inactive)"}, {"compound": "COc1ccc(-c2nc3ccccc3n2Cc2ccccc2)cc1COc1ccc(NC(C)=O)cc1", "activity change, negative = inhibition": "2.17% (inactive)"}, {"compound": "O=C(NC1CCCc2c1cnn2-c1ccc(F)cc1F)C1CC1", "note": "(stereo unspecified)", "activity change, negative = inhibition": "0.633% (inactive)"}, {"compound": "Cc1cc(NS(=O)(=O)c2ccc3c(c2)CCC(=O)N3)ccc1Cl", "activity change, negative = inhibition": "-8.29% (inactive)"}, {"compound": "CCC(=O)NC(c1ccco1)c1cc(Cl)c2cccnc2c1O", "note": "(stereo unspecified)", "activity change, negative = inhibition": "-12.2% (inactive)"}, {"compound": "CC(=O)Nc1sc2c(c1-c1cnn(C(C)=O)c1)CCNC2", "activity change, negative = inhibition": "0.0416% (inactive)"}, {"compound": "Cc1sc(C)c2c1C(=O)NS2(=O)=O", "activity change, negative = inhibition": "2.74% (inactive)"}, {"compound": "Cc1cccc(-c2nnc(C)n2CCCn2ccnc2)c1N", "activity change, negative = inhibition": "-0.0463% (inactive)"}, {"compound": "CC(=O)Nc1sc2c(c1-c1ccc3nsnc3c1)CCNC2", "activity change, negative = inhibition": "-9.3% (inactive)"}, {"compound": "COc1c(Cl)cccc1NC(=O)c1c(NC(=O)Cc2ccccc2)sc2c1CCCC2", "activity change, negative = inhibition": "0.681% (inactive)"}]}]}
